Of roughly 8,800 targets only a part is listed; those with a hit were picked by preference. About 0.5% of all pairs of compound and target were hits. Values without a mark were called inactive.
Legend:
Test in all cases: log2 fold change, soluble protein after heating vs DMSO (PISA); higher = thermal stabilisation; K562 lysate, 10 uM; active = over 0.2 and 3.5 SD of the protein, either way, in both replicates (recomputed)
[1] = compound: NCC(=O)Nc1ccc(-n2nc(C(F)(F)F)cc2-c2ccc3c(ccc4ccccc43)c2)cc1
Outline: (§1)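 K562 pellets were dounce-homogenised in PBS pH 7.4 containing 1 mM MgCl2, and the crude extract, at 1 mg/mL protein, was exposed to 10 μM compound for 30 min. Aliquots were heated for 3 min across 48°C-58°C, pooled, brought to 0.5% NP-40 at 4°C and spun at 21,000xg for 90 min, with the supernatant taken as soluble protein. TMTpro 16plex LC-MS/MS with equalised channel sums quantified that protein. Values are log-two fold changes in thermal stability relative to solvent controls, taken from duplicates.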

[2] = compound: O=C1NC(=O)C(c2cnc3ccccn23)=C1c1cn2c3c(cc(F)cc13)CN(C(=O)N1CCCCC1)CC2
Outline: as §1

[3] = compound: c1cn2cc(-c3ccc4cn[nH]c4c3)nc(Nc3ccc(N4CCOCC4)cc3)c2n1 [entospletinib]
Outline: as §1

[4] = compound: O=C(CCCCCCC(=O)Nc1ccccc1)NO [vorinostat]
Outline: as §1

[5] = compound: O=C(O)c1ccc2c(c1)nc(Nc1cccc(Cl)c1)c1ccncc12 [silmitasertib]
Outline: as §1

Target: LRRC9 (UniProt Q6ZRR7)
- log2 fold change [1]: 0.106
- log2 fold change [2]: -0.034
- log2 fold change [3]: 0.011

Target: LYN isoform 2 (UniProt P07948)
UniProt P07948, sequence (P07948 whole entry, looked up): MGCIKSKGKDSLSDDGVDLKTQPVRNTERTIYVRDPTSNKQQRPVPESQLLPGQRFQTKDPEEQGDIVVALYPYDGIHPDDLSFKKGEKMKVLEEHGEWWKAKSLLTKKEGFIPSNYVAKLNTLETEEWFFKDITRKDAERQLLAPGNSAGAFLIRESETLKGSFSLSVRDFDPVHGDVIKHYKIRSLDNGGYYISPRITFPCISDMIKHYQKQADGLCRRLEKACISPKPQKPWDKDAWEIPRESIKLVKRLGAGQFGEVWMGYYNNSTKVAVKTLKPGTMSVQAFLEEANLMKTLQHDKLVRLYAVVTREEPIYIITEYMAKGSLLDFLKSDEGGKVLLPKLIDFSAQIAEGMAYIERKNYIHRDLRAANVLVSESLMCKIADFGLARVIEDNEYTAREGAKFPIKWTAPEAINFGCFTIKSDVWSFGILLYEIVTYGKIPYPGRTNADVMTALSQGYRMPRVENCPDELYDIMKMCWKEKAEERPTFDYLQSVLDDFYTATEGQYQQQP
- log2 fold change [4]: -0.118
- log2 fold change [5]: 0.049
- log2 fold change [2]: -0.31
- log2 fold change [3]: 0.129

Target: MME (UniProt P08473)
- log2 fold change [4]: 0.096
- log2 fold change [5]: -0.033
- log2 fold change [2]: -0.038

Target: MRC2 (UniProt Q9UBG0)
UniProt Q9UBG0, sequence (Q9UBG0 whole entry, looked up): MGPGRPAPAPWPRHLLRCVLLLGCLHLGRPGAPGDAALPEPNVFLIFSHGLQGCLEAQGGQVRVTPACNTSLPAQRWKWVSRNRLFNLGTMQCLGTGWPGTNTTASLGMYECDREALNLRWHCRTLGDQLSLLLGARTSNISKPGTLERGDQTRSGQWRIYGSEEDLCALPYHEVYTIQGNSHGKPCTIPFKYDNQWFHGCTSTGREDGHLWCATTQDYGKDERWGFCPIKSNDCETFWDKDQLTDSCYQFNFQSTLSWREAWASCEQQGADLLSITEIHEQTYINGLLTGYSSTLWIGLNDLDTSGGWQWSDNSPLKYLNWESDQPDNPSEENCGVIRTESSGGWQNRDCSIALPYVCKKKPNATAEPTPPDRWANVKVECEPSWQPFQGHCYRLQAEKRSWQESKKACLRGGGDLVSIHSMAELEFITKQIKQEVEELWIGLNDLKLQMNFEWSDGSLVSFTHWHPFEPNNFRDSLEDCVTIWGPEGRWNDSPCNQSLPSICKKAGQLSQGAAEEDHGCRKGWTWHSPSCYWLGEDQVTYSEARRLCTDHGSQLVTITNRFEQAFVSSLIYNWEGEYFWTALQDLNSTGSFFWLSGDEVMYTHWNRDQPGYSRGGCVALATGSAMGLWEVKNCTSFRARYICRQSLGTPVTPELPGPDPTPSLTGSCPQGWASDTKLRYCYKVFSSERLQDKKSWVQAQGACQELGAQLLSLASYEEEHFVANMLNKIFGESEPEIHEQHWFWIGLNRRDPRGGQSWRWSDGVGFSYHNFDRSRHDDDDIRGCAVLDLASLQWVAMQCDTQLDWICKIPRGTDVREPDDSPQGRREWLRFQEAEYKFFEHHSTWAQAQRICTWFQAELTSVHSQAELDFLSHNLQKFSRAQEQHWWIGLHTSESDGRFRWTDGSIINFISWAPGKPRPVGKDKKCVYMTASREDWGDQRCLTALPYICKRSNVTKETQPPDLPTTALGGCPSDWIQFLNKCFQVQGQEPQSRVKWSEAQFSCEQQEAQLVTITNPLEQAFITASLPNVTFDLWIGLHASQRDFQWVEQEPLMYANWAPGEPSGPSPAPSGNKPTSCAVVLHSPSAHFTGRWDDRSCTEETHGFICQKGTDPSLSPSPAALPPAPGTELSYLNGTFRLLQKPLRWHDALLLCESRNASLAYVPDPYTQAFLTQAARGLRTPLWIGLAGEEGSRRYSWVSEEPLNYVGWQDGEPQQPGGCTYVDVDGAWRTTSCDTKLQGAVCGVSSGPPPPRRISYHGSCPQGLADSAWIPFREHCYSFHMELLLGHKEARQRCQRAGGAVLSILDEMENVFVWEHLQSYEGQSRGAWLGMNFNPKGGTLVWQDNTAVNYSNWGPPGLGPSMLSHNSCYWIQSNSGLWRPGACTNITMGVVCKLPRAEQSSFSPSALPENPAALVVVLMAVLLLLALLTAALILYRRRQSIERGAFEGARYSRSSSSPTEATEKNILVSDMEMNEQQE
- log2 fold change [4]: 0.346
- log2 fold change [5]: -0.051
- log2 fold change [2]: -0.171
- log2 fold change [3]: -0.055

Target: MCU (UniProt Q8NE86)
UniProt Q8NE86, sequence (Q8NE86 whole entry, looked up): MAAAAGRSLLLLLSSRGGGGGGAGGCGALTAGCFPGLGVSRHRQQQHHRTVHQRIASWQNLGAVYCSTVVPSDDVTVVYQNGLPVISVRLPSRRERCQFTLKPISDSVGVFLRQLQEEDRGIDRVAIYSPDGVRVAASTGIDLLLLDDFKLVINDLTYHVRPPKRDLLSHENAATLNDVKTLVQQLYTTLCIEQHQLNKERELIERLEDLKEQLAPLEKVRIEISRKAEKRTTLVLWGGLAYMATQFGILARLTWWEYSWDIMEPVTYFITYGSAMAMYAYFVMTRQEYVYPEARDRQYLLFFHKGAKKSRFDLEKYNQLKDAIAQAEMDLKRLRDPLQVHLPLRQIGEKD
- log2 fold change [1]: -0.037
- log2 fold change [4]: 0.04
- log2 fold change [5]: 0
- log2 fold change [2]: -0.072
- log2 fold change [3]: -0.016

Target: MAPKAP1 (UniProt Q9BPZ7)
UniProt Q9BPZ7, sequence (Q9BPZ7 whole entry, looked up): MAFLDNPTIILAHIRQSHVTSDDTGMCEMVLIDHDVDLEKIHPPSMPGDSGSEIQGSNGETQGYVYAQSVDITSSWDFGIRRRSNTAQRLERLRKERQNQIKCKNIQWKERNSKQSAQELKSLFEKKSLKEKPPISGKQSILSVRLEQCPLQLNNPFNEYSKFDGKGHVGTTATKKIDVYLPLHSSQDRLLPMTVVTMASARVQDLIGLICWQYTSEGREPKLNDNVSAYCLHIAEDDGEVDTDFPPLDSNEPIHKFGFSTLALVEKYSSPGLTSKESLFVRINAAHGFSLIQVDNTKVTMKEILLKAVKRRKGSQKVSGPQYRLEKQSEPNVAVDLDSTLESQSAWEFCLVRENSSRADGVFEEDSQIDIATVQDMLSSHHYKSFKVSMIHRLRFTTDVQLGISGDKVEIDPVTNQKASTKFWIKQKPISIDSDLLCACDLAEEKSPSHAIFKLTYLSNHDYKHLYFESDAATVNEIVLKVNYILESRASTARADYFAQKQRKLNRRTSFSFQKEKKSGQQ
- log2 fold change [4]: -0.111
- log2 fold change [5]: 0.187
- log2 fold change [2]: -0.018
- log2 fold change [3]: -0.157

Target: LRRC7 (UniProt Q96NW7)
- log2 fold change [1]: -0.097
- log2 fold change [2]: -0.012
- log2 fold change [3]: -0.108

Target: LRRIQ1 (UniProt Q96JM4)
- log2 fold change [1]: 0.056
- log2 fold change [2]: 0.754 (active)

Target: METTL21A (UniProt Q8WXB1)
- log2 fold change [4]: 0.07
- log2 fold change [5]: -0.016
- log2 fold change [2]: -0.013

Target: MAP1S (UniProt Q66K74)
- log2 fold change [1]: 0.006
- log2 fold change [4]: -0.242 (active)
- log2 fold change [5]: -0.004
- log2 fold change [2]: -0.025
- log2 fold change [3]: 0.01

Target: MRPL28 (UniProt Q13084)
- log2 fold change [1]: 0.002
- log2 fold change [4]: -0.037
- log2 fold change [5]: 0.022
- log2 fold change [2]: 0.044
- log2 fold change [3]: 0.129

Target: MED28 (UniProt Q9H204)
UniProt Q9H204, sequence (Q9H204 whole entry, looked up): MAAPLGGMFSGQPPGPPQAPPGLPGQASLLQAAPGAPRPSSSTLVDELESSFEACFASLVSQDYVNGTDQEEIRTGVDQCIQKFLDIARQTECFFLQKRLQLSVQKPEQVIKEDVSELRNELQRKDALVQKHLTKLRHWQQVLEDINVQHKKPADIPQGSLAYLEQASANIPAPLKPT
- log2 fold change [4]: -0.219
- log2 fold change [5]: 0.003
- log2 fold change [2]: 0.09

Target: MRPL27 (UniProt Q9P0M9)
- log2 fold change [4]: 0.087
- log2 fold change [5]: 0.106
- log2 fold change [2]: -0.008
- log2 fold change [3]: -0.027

Target: KLC1 isoform 10 (UniProt Q07866)
UniProt Q07866, sequence (Q07866 whole entry, looked up): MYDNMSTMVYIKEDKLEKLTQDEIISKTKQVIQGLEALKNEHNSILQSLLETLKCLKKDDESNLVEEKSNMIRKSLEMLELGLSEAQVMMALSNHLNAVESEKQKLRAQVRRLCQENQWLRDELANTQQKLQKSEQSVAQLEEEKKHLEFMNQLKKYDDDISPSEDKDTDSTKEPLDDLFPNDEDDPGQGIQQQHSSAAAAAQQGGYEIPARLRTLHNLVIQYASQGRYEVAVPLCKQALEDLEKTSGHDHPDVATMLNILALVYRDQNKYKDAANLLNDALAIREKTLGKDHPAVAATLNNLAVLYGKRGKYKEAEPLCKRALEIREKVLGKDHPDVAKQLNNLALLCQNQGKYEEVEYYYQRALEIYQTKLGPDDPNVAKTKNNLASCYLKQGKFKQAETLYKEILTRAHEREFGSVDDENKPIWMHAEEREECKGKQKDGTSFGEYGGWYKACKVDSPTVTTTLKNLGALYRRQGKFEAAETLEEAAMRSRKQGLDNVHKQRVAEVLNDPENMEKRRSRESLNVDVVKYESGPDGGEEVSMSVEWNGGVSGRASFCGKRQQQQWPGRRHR
- log2 fold change [4]: -0.144
- log2 fold change [5]: -0.165
- log2 fold change [3]: -0.171

Target: MAP4K4 isoform 3 (UniProt O95819)
UniProt O95819, sequence (O95819 whole entry, looked up): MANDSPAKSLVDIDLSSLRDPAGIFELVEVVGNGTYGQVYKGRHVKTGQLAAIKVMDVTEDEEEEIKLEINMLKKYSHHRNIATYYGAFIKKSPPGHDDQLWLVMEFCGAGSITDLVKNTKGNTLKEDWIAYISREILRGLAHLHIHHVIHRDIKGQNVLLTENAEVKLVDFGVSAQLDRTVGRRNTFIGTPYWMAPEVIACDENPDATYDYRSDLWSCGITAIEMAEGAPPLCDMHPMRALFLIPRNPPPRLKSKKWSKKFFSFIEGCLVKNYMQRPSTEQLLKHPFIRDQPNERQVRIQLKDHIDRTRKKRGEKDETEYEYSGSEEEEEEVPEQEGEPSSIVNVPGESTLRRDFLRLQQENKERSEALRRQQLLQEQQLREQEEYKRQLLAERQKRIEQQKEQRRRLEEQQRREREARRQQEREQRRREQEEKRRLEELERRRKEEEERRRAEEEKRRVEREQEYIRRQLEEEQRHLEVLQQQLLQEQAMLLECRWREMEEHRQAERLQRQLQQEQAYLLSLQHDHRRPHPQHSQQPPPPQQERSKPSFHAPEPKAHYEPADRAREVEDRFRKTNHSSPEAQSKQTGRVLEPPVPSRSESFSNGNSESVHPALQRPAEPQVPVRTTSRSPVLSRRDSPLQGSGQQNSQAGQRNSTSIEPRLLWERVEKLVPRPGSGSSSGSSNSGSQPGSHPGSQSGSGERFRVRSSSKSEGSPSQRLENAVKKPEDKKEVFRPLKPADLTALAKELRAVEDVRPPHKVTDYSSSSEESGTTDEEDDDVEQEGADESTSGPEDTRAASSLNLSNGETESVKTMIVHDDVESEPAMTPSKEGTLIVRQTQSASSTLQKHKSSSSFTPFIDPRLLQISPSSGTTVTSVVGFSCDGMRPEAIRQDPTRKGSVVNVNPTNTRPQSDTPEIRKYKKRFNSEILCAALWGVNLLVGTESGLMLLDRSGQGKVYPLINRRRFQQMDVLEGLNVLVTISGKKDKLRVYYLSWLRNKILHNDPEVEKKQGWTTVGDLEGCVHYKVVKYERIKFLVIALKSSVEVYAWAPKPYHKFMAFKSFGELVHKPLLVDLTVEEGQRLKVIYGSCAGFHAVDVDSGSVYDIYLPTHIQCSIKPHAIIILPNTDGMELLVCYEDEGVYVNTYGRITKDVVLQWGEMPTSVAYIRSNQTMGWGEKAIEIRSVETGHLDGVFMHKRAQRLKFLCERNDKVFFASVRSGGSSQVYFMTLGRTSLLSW
- log2 fold change [1]: 0.041
- log2 fold change [4]: -0.145
- log2 fold change [5]: 0.045
- log2 fold change [3]: 0.178

Target: KIF18B (UniProt Q86Y91)
- log2 fold change [2]: -0.098
- log2 fold change [3]: -0.035

Target: MEGF8 (UniProt Q7Z7M0)
- log2 fold change [4]: 0.05
- log2 fold change [5]: -0.062
- log2 fold change [2]: 0.02
- log2 fold change [3]: -0.048

Target: LRP1 (UniProt Q07954)
- log2 fold change [1]: 0.233
- log2 fold change [2]: 0.296
- log2 fold change [3]: -0.032

— the supplement of paper PMC10849652
